Screening data deposited in PubChem BioAssay by National Center for Advancing Translational Sciences (NCATS).
Hits are enriched below; roughly 21% of the tested compounds scored in any of these assays.
HCV inh – qHTS Assay for Inhibitors of Hepatitis C Virus (HCV); Potency, µM (highest dose often 41.8 µM), without a hit: top-dose activity change, negative = inhibition, usual class: inhibitors; hit rate 3.4% among 340,000; Huh7.5.1 HCVcc-Cre infection, luciferase reporter, 44 h; note: potency is the fitted concentration of half-maximal effect; % is set by controls: 0 for no effect and ±100 for the full control effect
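Antiviral activity was scored by luciferase reporter output from cells infected with HCVcc-Cre (~0.5 moi) in presence of compound, 44 h infection period, cells seeded 1,000/well 4 h prior.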
Shiga inhibitor – A qHTS for Small Molecule Inhibitors of Shiga Toxin; Vero cells, Shiga toxin protein synthesis inhibition reporter; AID 2315, 2010; hit rate 9.2% among 290,000; inhibition, % at 38.7 µM; in the data active = inhibition mostly above about 28%, no sharp cut-off; inactive = mostly below about 43%; note: 0% is about no effect
CHX counter – Cycloheximide Counterscreen for Small Molecule Inhibitors of Shiga Toxin; hit rate 12% among 300,000; max response, %; cell reporter, cycloheximide protein synthesis inhibition counterscreen; AID 2314, 2010; in the data active = max response mostly above about 13%, no sharp cut-off; inactive = mostly below about 14%; note: read at 38.3 µM for the half of the compounds with a filed dose; 0% is about no effect
AMA1 RON2 block – qHTS for Inhibitors of AMA1-RON; Towards Development of Antimalarial Drug Lead: Primary Screen | AlphaScreen AMA1-biotinylated RON2 peptide binding | Plasmodium falciparum AMA1 (3D7) - RON2 peptide interaction | hit rate 0.2% among 360,000 | Potency, µM (highest dose often 58.2 µM), without a hit: at the top dose activity change, negative = inhibition, most hits filed as inhibitors;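 note: potency is the fitted concentration of half-maximal effect; 0% = vehicle wells and -100% = peptide control; nearly all actives have a fitted effect of over 45% in size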
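AMA1 (3D7) with his tag at 25 nM final met compounds first, then biotinylated RON2 peptide at 25 nM; detection used donor plus acceptor beads, 10 µg/mL apiece, read by AlphaScreen after 30 min at room temperature.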
Pf growth 96h – Primary qHTS for delayed death inhibitors of the malarial parasite plastid, 96 hour incubation; Potency, µM (highest dose often 28.7 µM), inactives show at the top dose activity change, negative = inhibition, actives largely listed as inhibitors; P. falciparum luciferase reporter growth, 96 h; hit rate 6.9% among 320,000; note: potency is the fitted concentration of half-maximal effect; % is set by controls: 0 for no effect and ±100 for the full control effect
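Two parasite generations (96 h, 37 C, 5% CO2) of compound exposure in infected erythrocytes (0.05% parasitemia, 2% hematocrit). Luciferase-reporter P. falciparum; decreased luminescence indicates inhibited growth, aimed at apicoplast-acting delayed death.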
Pf growth 48h – Primary qHTS for delayed death inhibitors of the malarial parasite plastid, 48 hour incubation. P. falciparum luciferase growth in erythrocytes, 48 h. Potency, µM (doses to about 28.7 µM), inactives show at the top dose activity change, negative = inhibition, usual class: inhibitors. hit rate 5.9% among 310,000; note: potency is the fitted concentration of half-maximal effect; % is set by controls: 0 for no effect and ±100 for the full control effect
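Here the parasites carry a stable luciferase gene and grow inside erythrocytes in Albumax-based RPMI medium with compound for one erythrocytic cycle. Activity is scored as loss of luminescent signal.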
* = called active by the depositor; ? = inconclusive; nt = no result shown; + = active, no number; [ ] = dose if it differs, or a comment. Unless noted, calls come from the whole dose curve; as a rule, active = well fitted curve in the direction sought with a large enough effect; inconclusive = small, poorly fitted or top-dose-only effect, or another doubt; inactive = no such curve, though single readings can be large; an effect the other way counts as inactive or inconclusive.

SMILES | HCV inh | Shiga inhibitor | CHX counter | AMA1 RON2 block | Pf growth 96h | Pf growth 48h
CCCCC(=O)N1CCCC(c2nc(-c3cccc(OC)c3)no2)C1 (stereo unspecified) | -6.6% | 82.5* | 41.2* | -0.1% | ? | 32.8%
COc1ccc(Nc2cccccc2=O)cc1 | 12.3% | 26.7 | 15.0 | 57.9% | 64.7% | 37.7%
COc1cccc(-n2cnc3scc(-c4cccs4)c3c2=O)c1 | 11.2µM* | -10.7 | -1.0 | 3.5% | nt | -25.2%
CCCCOC(=O)c1ccccc1C(=O)OCCCC | -1.9% | nt | nt | 27.8% | -9.9% | -18.5%
COc1cccc(NC(=O)Nc2ccccc2Br)c1 | 7.6% | 73.7* | 53.0* | 12.8% | 18.8%[5.75 µM] | 133.0%
Cc1ccc(NC(=O)CO/N=C/c2ccccc2C)c(C)c1 | -6.1% | 8.7 | 1.9 | 9.1% | 2.33µM* | ?
COc1ccc(C(=S)N2CCCCCC2)cc1 | 5.1% | 13.6 | -3.2 | -8.9% | -22.4% | 24.6%
Cc1c(CN2CCC(Oc3ccc(C(=O)N4CCCCC4)cc3)CC2)cnn1C | -3.0% | -8.8 | -2.0 | 1.7% | -100.4% | 20.4%
O=C1C([N+](=O)[O-])=C(O)c2cccc3cccc1c23 | nt | 8.5 | 11.1* | nt | 24.5% | -0.1%
COc1cc(CN(CCc2c(C)[nH]c3ccc(C)cc23)C(=S)NC(C)(C)C)cc(OC)c1OC | ? | -20.7 | -4.5 | -10.3% | 2.62µM* | ?
CCOC(=O)CN(C(=O)CSc1nnc(CNc2ccc(F)cc2)o1)c1ccccc1 | 1.1% | -6.0 | 21.9* | 5.7% | 0.0% | -23.6%
COc1cccc(N=CNc2cccc(OC)c2)c1 | 14.2% | nt | nt | 9.4% | nt | nt
O=C(Cc1c(F)cccc1Cl)Nc1ccccc1-c1ccccc1 | -1.9% | 0.9 | -4.2 | 34.1% | ? | -22.7%
Cc1ccc2nc(NC(=O)C3CCN(S(=O)(=O)c4cnc[nH]4)CC3)sc2c1 | -13.8% | 6.1 | -1.7 | -16.8% | 11.7µM* | 59.6%
COc1ccc(-c2nc3scc(-c4ccc(OC)c(OC)c4)c3c(=O)o2)cc1 | ? | 1.6 | -3.3 | -5.9% | 31.3% | 19.0%
CCOc1cccc2sc(N(CCCN(C)C)C(=O)c3ccc(S(=O)(=O)N(C)CC4CCCO4)cc3)nc12 (stereo unspecified) | -14.6% | -12.3 | -2.7 | -10.7% | ? | -12.6%
COC(=O)C1=C(C)N(Cc2ccc(OC)c(OC)c2)C(=O)C1 | 13.0% | -9.3 | -4.1 | -6.5% | ? | 13.1µM*
O=C(Cn1c(=O)oc2ccccc21)Nc1ccc2c(c1)OCCO2 | 12.2% | 13.1 | 17.7* | 39.0% | nt | 24.2%
O=C(Oc1ccc(-c2ccccc2)cc1)N1CCOCC1 | -4.9% | 108.7* | 38.6* | -5.2% | nt | 150.6%
C/C(=N\NC(=O)C(c1ccccc1)c1ccccc1)c1ccc(O)cc1 | -15.4% | -16.5 | 2.6 | 23.8% | ? | ?
COc1ccc(N(C(=O)c2cccnc2)S(=O)(=O)c2ccc(Cl)cc2)cc1 | ? | -0.4 | 3.3 | -10.9% | 5.22µM* | 2.1%
CC(C)(C)c1ccc(-c2nc(C#N)c(NCc3ccncc3)o2)cc1 | -27.9% | 91.2* | 56.7* | -11.4% | nt | ?
CCC(=O)Nc1nnc(SCc2ccccc2F)s1 | 0.6% | 78.8* | 14.8 | -4.1% | -5.2% | 36.3%
CC(C)c1nnc(NC(=O)Cc2ccccc2[N+](=O)[O-])s1 | -5.6% | + | 11.5* | -0.1% | -0.1% | 46.7%
CCC(=O)N1CCCC1(C)C(=O)Nc1ccc2nc(C)ccc2c1 (stereo unspecified) | nt | nt | nt | -5.4% | nt | nt
COc1ccc(Cc2nc3ccc(C(=O)N4CCOCC4)cc3o2)cc1 | -4.3% | + | 67.9* | -21.6% | ? | 3.2%
CC(=O)C1=CCC(c2ccc(C)o2)N(S(=O)(=O)c2ccc(C)cc2)C1 (stereo unspecified) | nt | nt | nt | -13.8% | nt | nt
FC(F)Oc1ccc(NC(=S)N2CCc3ccccc32)cc1 | ? | 78.1* | 36.2* | -3.3% | 53.6% | 25.8%
